RECQ1 inh-1 = blocks DNA unwinding by human RECQ1. P46063. RECQ1 DNA unwinding, red fluorescence kinetic read. Potency, µM (highest dose often 57.3 µM), for the others: top-dose activity, negative = inhibition, usual class: inhibitors. hit rate 0.54% among 240,000;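 further: plate controls were vehicle for no effect and no enzyme for full effect; nearly all actives have a fitted effect of over 30% in size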
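RECQ1T1 50 nM; forked duplex (20 bp + 30-nt ss tails) 200 nM, ATP 2 mM final; pH 8.0, 2 mM MgCl2, 2.5 ug/ml poly(dI-dC); 15 min compound preincubation; discontinuous kinetic read over 2 h at RT.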
KDM4E inh = blocks human JMJD2E demethylase activity; JMJD2E catalytic domain, FDH-coupled NADH fluorescence (FDH is formaldehyde dehydrogenase); B2RXH2; hit rate 1.6% among 230,000; Potency, µM (doses to about 57.1 µM), without a hit: at the top dose activity change, negative = inhibition, hits mostly inhibitors; active means well fitted inhibition curve with a large enough effect, not every such curve was filed as active; inconclusive means small, poorly fitted or top-dose-only effect, or another doubt; inactive means no such curve, though single readings can be large or run the other way;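 further: 0% = wells with enzyme and -100% = buffer wells without enzyme; nearly all actives have a fitted effect of over 50% in size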
Target sequence (B2RXH2 1-337 limits assumed): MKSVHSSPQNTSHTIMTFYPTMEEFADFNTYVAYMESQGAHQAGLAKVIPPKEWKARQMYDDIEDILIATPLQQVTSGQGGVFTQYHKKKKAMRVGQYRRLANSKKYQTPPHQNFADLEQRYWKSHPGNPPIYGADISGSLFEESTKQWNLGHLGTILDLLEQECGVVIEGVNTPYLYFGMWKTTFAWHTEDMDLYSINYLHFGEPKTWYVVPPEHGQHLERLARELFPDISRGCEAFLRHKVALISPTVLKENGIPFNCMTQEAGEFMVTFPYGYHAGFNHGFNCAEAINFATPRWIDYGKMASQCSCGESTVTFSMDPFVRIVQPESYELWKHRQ
KAT2A inh = inhibitors of human GCN5L2 histone acetyltransferase; GCN5L2 HAT assay, ThioGlo1 CoA-SH fluorescence; AID 504327; Potency, µM (series often up to 58.9 µM), inactives show at the highest dose activity change, negative = inhibition, actives largely listed as inhibitors; hit rate 0.21% among 390,000
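qHTS, 1536-well. 20nM enzyme, pH 7.5 HEPES/EDTA/Tween-20 buffer; 15 min compound preinc., RT. Start: 75uM H3(1-25), 70uM AcCoA, 50uM ThioGlo1. Read Ex340/Em540 at t=0 (autofluorescence flag) and t=20 min.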
BLM inh = inhibitors of human Bloom syndrome helicase BLM. P54132. recombinant BLM DNA unwinding, fluorescence dequenching. Potency, µM (top dose mostly 56.1 µM), for inactives: at the highest dose activity change, negative = inhibition, usual class: inhibitors. hit rate 0.2% among 350,000;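 further: plate controls were vehicle for no effect and no enzyme for full effect; nearly all actives have a fitted effect of over 35% in size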
APE1 inh = blocks human APE1 abasic DNA cleavage; hit rate 0.35% among 350,000; P27695; Potency, µM (series often up to 65.8 µM), for the others: top-dose activity change, negative = inhibition, most hits filed as inhibitors; recombinant APE1, TAMRA/BHQ-2 abasic DNA cleavage fluorescence; AID 2517;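 further: plate controls were vehicle for no effect and reference inhibitor for full effect; nearly all actives have a fitted effect of over 55% in size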
Target sequence (P27695 whole entry, looked up): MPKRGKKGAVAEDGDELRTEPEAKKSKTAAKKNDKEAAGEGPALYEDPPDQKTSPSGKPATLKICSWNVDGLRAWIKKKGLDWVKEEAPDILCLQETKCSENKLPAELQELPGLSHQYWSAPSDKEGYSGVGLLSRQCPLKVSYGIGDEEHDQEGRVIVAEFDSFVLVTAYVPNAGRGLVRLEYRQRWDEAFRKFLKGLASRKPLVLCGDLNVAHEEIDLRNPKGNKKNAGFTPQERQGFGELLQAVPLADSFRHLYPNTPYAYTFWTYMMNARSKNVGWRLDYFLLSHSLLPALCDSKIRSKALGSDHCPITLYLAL
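Enzyme (0.75 nM final) and test compound are incubated 15 min at room temperature before adding 50 nM quenched THF abasic-site duplex. Cleavage dequenches TAMRA, followed at 525/598 nm over three reads one minute apart.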
TDP1 block = TDP1 (human) enzyme inhibition | Q9NUW8 | recombinant TDP1, AlphaScreen DNA substrate cleavage | Potency, µM (series often up to 130 µM), for inactives: top-dose activity change, negative = inhibition, hits mostly inhibitors | hit rate 0.28% among 350,000 | AID 485290; further: nearly all actives have a fitted effect of over 40% in size
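Here, a 5' biotin and 3' phosphotyrosine-FITC DNA oligonucleotide reports Tdp1 activity: intact substrate bridges AlphaScreen beads, while cleavage leaves a 3' phosphate and drops signal. All incubations at room temperature.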
RECQ1 conf = confirmation of human RECQ1 helicase inhibitors; Potency, µM (titrated, usually from 229 µM), without a hit: at the highest dose activity change, negative = inhibition, usual class: inhibitors; RECQ1 helicase DNA unwinding, fluorescence; hit rate 28% among 610; AID 2708; shares compounds with RECQ1 inh-1; further: nearly all actives have a fitted effect of over 45% in size
ADP FP counter = displaces ADP in a fluorescence polarization counter-screen for RECQ1 hits | Potency, µM (top dose mostly 228 µM), inactives show at the top dose activity change, negative = inhibition, usual class: inhibitors | ADP fluorescence polarization displacement counterscreen | shares compounds with RECQ1 inh-1 | hit rate 27% among 530; further: nearly all actives have a fitted effect of over 45% in size
RECQ1 inh-2 = confirmation of human RECQ1 helicase inhibitors; shares compounds with RECQ1 inh-1; recombinant RECQ1 DNA unwinding, red fluorescence; Potency, µM (top dose mostly 119 µM), inactives show at the highest dose activity, negative = inhibition, actives largely listed as inhibitors; hit rate 15% among 1,100; AID 504841; further: nearly all actives have a fitted effect of over 50% in size
Starred values were filed as active, the others as inactive; i = inactive; ? = inconclusive; nt = no result given; ! = repeats disagree; [ ] = another dose, or the depositor's remark. This excerpt belongs to a sample that is enriched for hits. Unless noted, the call rests on the fitted dose curve; in most records, active means well fitted curve in the direction sought with a large enough effect; inconclusive means small, poorly fitted or top-dose-only effect, or another doubt; inactive means no such curve, though single readings can be large; an effect the other way counts as inactive or inconclusive. Unless noted, on the % scale 0 is the no-effect control and ±100 the full control effect; potency means the concentration at half of the fitted maximal effect.

SMILES	RECQ1 inh-1	KDM4E inh	KAT2A inh	BLM inh	APE1 inh	TDP1 block	RECQ1 inh-2	others
Cc1ccc(N(C)C(CNS(=O)(=O)c2ccccc2)c2ccccc2)cc1 (stereo unspecified)	nt	nt	-11%	-10%	nt	8%	nt
O=c1cc(CSc2ccc(Cl)cc2)[nH]c2[nH]n(-c3ccccc3)c(=O)c12	?	-4%	-24%	-16%	-9%	nt	-5%
CCCN1CNc2c(c(=O)[nH]c(=S)n2CCc2ccc(C)c(C)c2)C1	nt	nt	nt	nt	nt	1%	nt
CCCC1=C/C(=C/c2ccc(-c3ccccc3OC)o2)C(=O)O1	22µM*	?	-26%	-11%	8%	-3%	nt	RECQ1 conf=?
COc1ccc(-n2c(Cc3cccn3C)nnc2SCC(=O)Nc2ccc(C(C)=O)cc2)cc1	22µM*	-20%	-16%	-7%	-9%	10%	-4%
CCc1ccc(/C=C/C(=O)c2cc(Br)ccc(=O)c2O)cc1	?	?	?	-21%	?	-5%	?
COc1ccc(-n2c(=O)c(-c3cccs3)nc3cnc(N4CCNCC4)nc32)cc1	?	nt	?	-21%	?	nt	-27%
CC(C)CC(=O)Nc1ccc(C(=O)Cn2nc(C(=O)O)c3ccccc3c2=O)cc1	1%	2%	0%	-4%	5%	-1%	nt	RECQ1 conf=5%;ADP FP counter=20%
N#Cc1nc(Nc2cccc(F)c2)nc(NC2CCCC2)n1	nt	nt	nt	nt	nt	-4%	nt
COc1cc(/C=C2\SC(=S)N(NC(=O)c3ccncc3)C2=O)ccc1O	14µM*	0%	-8%	-14%	?	4%	nt	RECQ1 conf=50µM*;ADP FP counter=79%[91.9 µM]
COc1ccc(Nc2ccccc2C(=O)O)cc1	-3%	4%	-4%	-4%	1%	0%	nt
CCOC(=O)/C(N=Nc1ccc(C(=O)O)cc1[N+](=O)[O-])=C(\C)O	4%	-8%	-16%	0%	-11%	-11%	nt
COc1cc(C(=O)Nc2nccs2)ccc1OCc1c(C)noc1C	i	-19%	-5%	-1%	9%	6%	nt
O=C(N/N=C/c1ccc(O)c(O)c1)c1ccc(CSc2cccc3cccnc23)cc1	11µM*	?	-7%	-19%	-11%	7%	nt	RECQ1 conf=-14%[114 µM];ADP FP counter=18%[91.9 µM]
COc1cc(-c2nnc(COC(=O)c3cc(C)no3)o2)cc(OC)c1OC	nt	nt	?	-6%	-5%	1%	nt
O=C(Cn1nc(C(=O)O)c2ccccc2c1=O)Nc1ccc2c(c1)C(=O)c1ccccc1C2=O	i	-5%	?	-8%	-3%	8%	nt	RECQ1 conf=?;ADP FP counter=112µM*
Cc1ccc(-n2c(Cc3cccn3C)nnc2SCC(=O)NCc2ccco2)cc1	22µM*	-20%	?	1%	-5%	8%	-15%	RECQ1 conf=-9%[114 µM];ADP FP counter=14%[91.9 µM]
COc1ccc(C2Nc3ccccc3C(=O)N2Cc2cccnc2)cc1COc1ccc(NC(C)=O)cc1 (stereo unspecified)	nt	nt	nt	nt	nt	6%	nt
N#C/C(=C\c1ccc(-c2ccc(C(=O)O)cc2)o1)c1nc2ccccc2[nH]1	?	28µM*	-6%	-13%	?	0%[12.3 µM]	?
Cc1ccc(Nc2ccc(N3CCN(C(=O)c4cccc([N+](=O)[O-])c4)CC3)nn2)cc1	nt	nt	-12%	-2%	nt	5%	nt
CCOC(=O)c1ccc(CNc2ncnc3nc[nH]c23)cc1	nt	nt	nt	nt	nt	3%	nt
CC(NC(=O)/C(C#N)=C/c1ccc(OCC(=O)O)cc1)c1ccccc1 (stereo unspecified)	nt	nt	-10%	0%	0%	nt	nt
COc1cccc(/C=N/Nc2nc3ccccc3n3cnnc23)c1O	5µM*	28µM*	0%	-11%	1%	8%	nt	RECQ1 conf=-5%[114 µM]
COc1ccc(C(=O)NCc2ccc3c(c2)cc(C)n3C)cc1	?	?	-23%	-5%	?	nt	0%
CCOC(=O)N1CCC(NC(=O)c2cnn(-c3cccc(F)c3)c2-n2cccc2)CC1	nt	nt	-4%	0%	nt	-3%	nt
SMILES	RECQ1 inh-1	KDM4E inh	KAT2A inh	BLM inh	APE1 inh	TDP1 block	RECQ1 inh-2	others
O[C@@](CCN1CCCC1)(c1ccccc1)C1CCCCC1	i	6%[25.5 µM]	0%[21.4 µM]	-8%[21.4 µM]	nt	14%[21 µM]	nt
COc1ccc2cc([C@H](C)CO)ccc2c1	nt	nt	nt	nt	-1%	nt	nt
O=C(COC(=O)c1ccc([N+](=O)[O-])s1)Nc1ccc(Cl)cn1	-13%	3%	-4%	-18%	13%	0%	nt
COc1ccccc1N1C(=O)c2ccccc2C1=O	nt	nt	nt	nt	nt	0%	nt
O=C(NCc1ccccn1)C1CCN(S(=O)(=O)c2cc(Cl)ccc2Cl)CC1	?	5%	2%	0%	19%	6%	-4%
Cc1cc(/C=N/Nc2ccc([N+](=O)[O-])cn2)c(C)n1-c1ccc(C(=O)O)cc1	18µM*	-19%	?	?	?	nt	nt	RECQ1 conf=?
Nc1cc(S(=O)(=O)O)ccc1O	0%	nt	nt	nt	?	4%	nt
COc1ccc(C2=Nn3c(nnc3-c3cc(OC)ccc3OC)SC2)c(OC)c1	-3%	nt	nt	1%	-1%	6%	nt
Oc1ccc(N=Cc2ccc(-c3cccs3)s2)cc1	6.3µM*	?	?	?	?	2%	nt	RECQ1 conf=10%[114 µM];ADP FP counter=50µM*
COc1cccc(Cn2ncc3c4sc(SC)cc4n(C)c3c2=O)c1	nt	nt	nt	nt	nt	0%	nt
CCOC(=O)CN1C(=O)S/C(=C/C=C/c2ccc(N(C)C)cc2)C1=O	25µM*	-5%	-4%	?	-6%	11%	32µM*
O=C(CNC(=O)c1ccco1)N=Nc1c(O)[nH]c2ccc(Br)cc12	nt	nt	-7%	-3%	-11%	-4%	nt
Cc1cc(Cl)ccc1NC(=O)CCC(=O)N/N=C/c1cc([N+](=O)[O-])ccc1O	-12%	-2%	1%	-5%	2%	2%	nt
COc1ccc(-c2nnc(Nc3ccc(OC)c(C(N)=O)c3)c3ccccc23)cc1	nt	nt	0%	-16%	nt	0%[12.3 µM]	nt

Assay outcomes (PubChem BioAssay)
